From PubChem BioAssay AID488838 (National Center for Advancing Translational Sciences (NCATS), 2010)
Results filed as inconclusive are left out. The source made the active and inactive calls. The call rests on the fitted dose curve; in most records, active means well fitted inhibition curve with a large enough effect; inconclusive means small, poorly fitted or top-dose-only effect; inactive means flat fitted curve, though single readings scatter.

What follows are compounds tested against Luciferin 4-monooxygenase (Photinus pyralis) (UniProt P08659) (assay: Counterscreen Assay for Enhancers of SMN2 Splice Variant Expression: Interaction with Luciferase Reporter for Further Probe SAR). Settings: purified firefly luciferase, luminescence, 5 min; series mostly up to 57.5 µM; activity change, negative = inhibition: at the top concentration.
Sequence of Luciferin 4-monooxygenase (Photinus pyralis) (P08659 whole entry, looked up, canonical isoform): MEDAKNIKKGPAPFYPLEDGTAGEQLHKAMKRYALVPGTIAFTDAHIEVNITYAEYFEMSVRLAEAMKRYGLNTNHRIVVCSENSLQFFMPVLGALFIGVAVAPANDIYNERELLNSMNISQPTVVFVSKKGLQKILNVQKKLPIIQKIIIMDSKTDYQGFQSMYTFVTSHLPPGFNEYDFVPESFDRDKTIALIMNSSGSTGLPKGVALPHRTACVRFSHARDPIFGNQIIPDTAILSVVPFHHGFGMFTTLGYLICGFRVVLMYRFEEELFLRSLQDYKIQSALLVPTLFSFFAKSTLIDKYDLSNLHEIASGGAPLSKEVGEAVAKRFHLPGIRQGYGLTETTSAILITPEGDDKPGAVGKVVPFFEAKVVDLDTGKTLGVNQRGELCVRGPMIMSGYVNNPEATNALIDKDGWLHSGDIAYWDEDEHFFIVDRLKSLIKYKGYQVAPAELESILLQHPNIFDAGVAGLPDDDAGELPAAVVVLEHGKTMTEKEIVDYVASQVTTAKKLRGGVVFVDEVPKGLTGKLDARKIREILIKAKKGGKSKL
Description: NIH Chemical Genomics Center [NCGC] NIH Molecular Libraries Probe Production centers Network [MLPCN] MLPCN Grant: R03 MH084179-01 Assay Submitter (PI): Elliot Androphy NCGC Assay Overview: Spinal muscular atrophy (SMA) is caused by insufficient levels of the survival motor neuron protein SMN. The SMN locus on chromosome 5q13 contains two inverted copies of SMN called SMN1 and SMN2 which are 99% identical at the amino acid level. SMN1 is a fully functional protein and SMN2 skips exon 7 90% of the time. Skipping of exon 7 produces non-functional protein product. 10% of the SMN2 protein includes exon 7 and is fully functional. In the SMA disease state, mutations in the SMN1 locus are the cause of the disease state. Because only 10% of SMN2 is of the fully functional form, it is not sufficient to overcome the deficiency produced by the loss of the SMN1 product. A therapy that either increases the amount of SMN2 product made increases the inclusion of exon 7 has been proposed for the treatment of SMA. We have designed an assay to identify small molecules that can increase the amount of functional SMN2 product by appending a luciferase reporter gene after the native SMN2 gene, such that inclusion of exon 7 in the expressed product places the luciferase sequence in frame, thus generating functional luciferase enzyme. One potential source of false positives in the primary screening assay is stabilization of the reporter luciferase via direct binding. This assay attempts to identify such compounds by screening directly for luciferase activity in the absence of the cellular system.
NCGC Assay Protocol Summary: The primary screen utilizes a luciferase reporter gene assay, combining the promoter and splicing based cassettes in tandem with the major portion of the native SMN1 cDNA, and then transfected into HEK293 cells. Compounds that modulate luciferase signal presumably modulate expression of […]. In this assay, we utilize purified firefly luciferase in lieu of a cellular reporter to identify compounds interacting directly with luciferase in the primary screen. Sequence, Parameter, Value, Description (1) Reagent, 2.5 uL, Enzyme in buffer (note A) (2) Compound, 23 nL, From stock solutions (3) Time, 5 minutes, Room temp (4) Reagent#2.5 ul, Luciferase detection reagent (note B) (5) Detector, 1 sec integrate, Luminescent read on Viewlux (note C) Sigma enzyme (1 mg) considered to be MW 61,000 diluted in 357 ul assay buffer to 50 uM stock. A - Enzyme and buffer consists of 50 mM Tris-acetate pH 7.6, 10 mM Mg acetate 0.05% BSA, 0.01% Tween and 5 nM firefly luciferase B - Detection reagent = britelite plus diluted 1:10 in PBS C - Viewlux settings were 1 second integration medium sensitivity Keywords: Spinal muscular atrophy, SMA, SMN2, high throughput screening, MLSMR, MLPCN, NIH Roadmap, qHTS and NCGC
In the case of `Cc1ccc(-c2nnc(N3CCC(C(N)=O)CC3)s2)cc1`, the Potency is reported as 16 µM (active).
For `CN(C)c1cccc(-c2cnc(N3CCC(c4ncc[nH]4)CC3)s2)c1`, the Potency was 20.1 µM (active).
`O=C(O)C1CCN(c2ncc(-c3ccc4c(c3)OCCCO4)s2)CC1` was tested, and the Potency was 0.005 µM (active).
In the case of `NC(=O)C1CCN(c2nnc(-c3ccc4c(c3)OCCCO4)s2)CC1`, the Potency is reported as 3.57 µM (active).
With `CS(=O)(=O)c1ccc(-c2csc(N3CCC(C(N)=O)CC3)n2)cc1` the “activity change, negative = inhibition” value was -17.5% (inactive).
`NC(=O)C1CCN(c2nccc(-c3ccc(Br)cc3)n2)CC1` was tested, and the Potency was 25.3 µM (active).
In the case of `CCOC(=O)C1CCN(c2ncc(-c3ccc4c(c3)OCCCO4)s2)CC1`, the Potency is reported as 8 µM (active).
With `CC(C)Oc1cccc(-c2ccnc(N3CCC(C(N)=O)CC3)n2)c1` the Potency was 10.1 µM (active).
With `CC(=O)N1CCN(c2nc(-c3ccc(Br)cc3)cs2)CC1` the Potency was 0.8 µM (active).
With `O=C(O)C1CCN(c2nc(-c3ccc(Br)cc3)cs2)CC1` the Potency was 1.42 µM (active).
With `NC(=O)C1CCN(c2ncc(Br)s2)CC1` the “activity change, negative = inhibition” value was -22.6% (inactive).
In the case of `COc1ccc(-c2cnc(N3CCC(C(N)=O)CC3)s2)cc1OC`, the “activity change, negative = inhibition” value is reported as -15.6% (inactive).
With `NC(=O)C1CCN(c2nc(-c3cccc4sc5ccccc5c34)cs2)CC1` the Potency was 31.8 µM (active).
`CN(C)c1cccc(-c2nccc(N3CCC(C(N)=O)CC3)n2)c1` was tested, and the “activity change, negative = inhibition” value was -19.7% (inactive).
`NC(=O)C1CCN(c2nccc(Cl)n2)CC1` was tested, and the “activity change, negative = inhibition” value was -14.5% (inactive).
In the case of `c1c[nH]c(C2CCN(c3ncc(-c4ccc5c(c4)OCCCO5)s3)CC2)n1`, the Potency is reported as 10.1 µM (active).
`O=C(Nc1ccccc1)C1CCN(c2ncc(-c3ccc4c(c3)OCCCO4)s2)CC1` was tested, and the Potency was 4.01 µM (active).
In the case of `CN(C)c1cccc(-c2ncnc(N3CCC(C(N)=O)CC3)n2)c1`, the “activity change, negative = inhibition” value is reported as -22.2% (inactive).
With `NC(=O)C1CCN(c2nccc(-c3ccc4c(c3)OCCCO4)n2)CC1` the “activity change, negative = inhibition” value was -29.5% (inactive).
In the case of `CC(C)(C)OC(=O)NC1CCN(c2nc(-c3ccc(Br)cc3)cs2)CC1`, the “activity change, negative = inhibition” value is reported as -14.5% (inactive).
`NC1CCN(c2nc(-c3ccc(Br)cc3)cs2)CC1` was tested, and the Potency was 2.01 µM (active).
With `Brc1ccc(-c2csc(N3CCNCC3)n2)cc1` the “activity change, negative = inhibition” value was -8.89% (inactive).
